ugtP null kill: compounds lethal to S. aureus RN4220 ugtP deletion mutant | growth inhibition, % (concentration not given with the values) | OD600 growth, 16 h | 330,000 compounds, 0.54% hits; in the data active = growth inhibition above about 68%;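 also: plate controls were untreated wells for no effect and antibiotic for full effect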
SSB-PriA inh: inhibitors of Klebsiella pneumoniae PriA binding to SSB C-terminal tail; AlphaScreen SSBct-PriA binding, biotinylated peptide; inhibition, % at 33 µM; 430,000 compounds, 0.6% hits; AID 1272365; in the data active = inhibition mostly above about 37%, no sharp cut-off; inactive = mostly below about 20%;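 also: plate controls were negative control peptide for no effect and reference peptide for full effect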
Mtb hypoxia rep: Mtb hypoxia fluorescent reporter inhibition; M. tuberculosis hypoxia-regulated fluorescent reporter, fluorescence; fluorescence inhibition, % (concentration not given with the values); 300,000 compounds, 0.1% hits; AID 1159583; in the data active = fluorescence inhibition mostly above about 23%, no sharp cut-off; inactive = mostly below about 17%
Sa RN4220 lethal: kills Staphylococcus aureus RN4220. inhibition, % (concentration not given with the values). S. aureus RN4220 growth, OD600, 16 h. 330,000 compounds, 0.33% hits; in the data active = inhibition above about 85%;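 also: plate controls were untreated cells for no effect and reference antibiotic for full effect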
Starred values were filed as active, the others as inactive; · = no result shown; + = active, no number; ! = not active in a repeat. Sampled rows, rich in hits. Any-hit rate of the full collection: about 1.1%.

SMILES | ugtP null kill | SSB-PriA inh | Mtb hypoxia rep | Sa RN4220 lethal
Cc1ccc(S(=O)(=O)NCc2ccc3[nH]c(C)cc3c2)cc1 | 3 | 43* | -4 | -6
O=C(NC(NC(=S)Nc1cccc(Cl)c1)C(Cl)(Cl)Cl)OCc1ccccc1 (configuration not stated) | 96* | -5 | -3 | 90*
COc1ccc(C2(C)NN=C3Sc4ccccc4N32)cc1 (configuration not stated) | · | 41* | · | ·
CC(=O)OCC1=C(C(=O)O)N2C(=O)C(NC(=O)CC(C)c3ccccc3)C2SC1 (configuration not stated) | 94* | -1 | · | 100*
COc1ccc(C#Cc2c(C=O)n(C)c3ccccc23)cc1 | 100* | -30 | 15 | 1
O=c1c2ccccc2sn1-c1ccccc1 | 94* | 11 | 8 | 84
CN(C)c1ccc(S(=O)(=O)N2CCCCC2)cc1NC(=O)CCNC(=O)c1ccccc1Cl | 1 | 9 | 23* | 4
O=C(Nc1ccc(S(=O)(=O)N2CCCC2)cc1)c1ccccc1 | 1 | 2 | -5 | 4
O=C(c1ccc(Oc2ccc([N+](=O)[O-])cc2)cc1)N1CCCCCC1 | 3 | 12 | 1 | 3
CN(O)C=c1ccc2c(n1)C(=O)C=CC=2 | · | 95* | · | ·
Cc1ccc(-c2cc(-c3ccccc3)cc(-c3ccccc3)[n+]2-c2ccccc2)cc1 | 98* | 11 | · | 94*
C[n+]1c(-c2ccccc2)c2cc(N)ccc2c2ccc(N)cc21 | 98* | 69 | · | 37
CC(C)N1CCC(CNC(=O)C(=O)Nc2ccc(C(F)(F)F)cc2)CC1 | · | -12 | · | ·
Cc1cc(-c2nnc(NC(=O)c3cc(C)on3)o2)n(C)n1 | · | -5 | · | ·
O=S(=O)(NCCSC1CCOCC1)c1ccccc1 | · | -6 | · | ·
COc1cc2c(cc1NC(=O)Nc1ccccc1)oc1ccccc12 | 84* | -2 | 9 | 31
CCc1nnc(NS(=O)(=O)c2ccc(NS(=O)(=O)c3ccccc3[N+](=O)[O-])cc2)s1 | 1 | -8 | 1 | -1
O=C1NC(=S)SC1=Cc1ccc(F)cc1 | 92* | -2 | 2 | 90*
COc1cnc(-c2ccccn2)nc1NC(C)C | 2 | 95* | 18 | 1
COc1ccc2sc(-c3ccc(N(C)C)cc3)c(C#Cc3cncn3C)c2c1 | 82* | 17 | 23 | 78
O=C(Nc1cnn(C[C@H]2COc3ccccc3O2)c1)c1ccno1 | · | 3 | · | ·
COc1nn(C)cc1C(=O)NCc1nnc2cc(-c3nc(C)no3)ccn12 | · | 4 | · | ·
Cc1cccc(-c2nnc(NC(=O)c3ccc(Cl)cc3)o2)c1 | 95* | 0 | 2 | 99*
COCCn1c(C)cc(C(=O)COc2ccc(C)nc2[N+](=O)[O-])c1C | 3 | 47* | 15 | 1
OCCCNC(=S)Nc1ccc2nccnc2c1 | 9 | 24 | 11 | 5
SMILES | ugtP null kill | SSB-PriA inh | Mtb hypoxia rep | Sa RN4220 lethal
COC1C=CO[C@@]2(C)Oc3c(C)c(O)c4c(O)c(c5c(nc6cc(C)ccn65)c4c3C2=O)NC(=O)C(C)=CC=CC(C)C(O)C(C)C(O)C(C)C(OC(C)=O)C1C (some centres not stated) | 99* | · | · | 99*
O=C(CN1CC(=O)Oc2ccccc21)OCC(=O)c1ccc(Br)cc1 | -2 | 86* | · | 4
CCOC(=O)C(C#N)=c1sc(=C2C=Cc3ccccc3N2CC)c(=O)n1CC | 5 | -4 | · | -1
CN(C)c1ccc(/C=C(\NC(=O)c2ccccc2)C(=O)NCCCn2ccnc2)cc1 | -2 | 39* | 1 | 5
O=C(Nc1nnc(S(=O)(=O)N2CCCCCC2)s1)c1ccccc1 | 11 | 101* | 3 | 10
Cc1ccc(O)c(-c2cc(-c3cccc(Br)c3)n[nH]2)c1 | 85 | -3 | -4 | 87*
COc1ccc(CC(=O)NCCNC(=O)c2ccc(NC(C)=O)cc2)cc1OC | · | -5 | · | ·
O=C(CCN1C(=O)/C(=C\c2cccs2)SC1=S)Nc1ccc(C(=O)O)cc1 | 9 | -6 | 5 | -3
COc1ccc2nc(-c3ccc(F)c(NC(=O)Nc4ccccc4)c3)cn2n1 | · | -3 | · | ·
Oc1ccccc1C=NNc1nn[nH]n1 | 7 | 6 | 2 | 4
Cc1oc2cc(Br)c(O)c(Br)c2c1-c1ccccc1 | 87* | 17 | 18 | -4
O=C(NC(NCc1ccccc1)C(Cl)(Cl)Cl)c1ccc(F)cc1 (configuration not stated) | · | -22 | · | ·
O=C(O)CNC(=O)CC1S/C(=N/N=C2/NC(=O)CS2)NC1=O (configuration not stated) | 6 | · | 1 | 3
CC1(C)Cc2cccc(OCC(=O)N3CCN(c4cc(C(F)(F)F)ncn4)CC3)c2O1 | · | -9 | · | ·
O=Cc1ccc2ccc3cccnc3c2n1 | 1 | 81* | -1 | 5
COc1cccc(CSc2nc(CC(=O)NCCC3=CCCCC3)cc(=O)[nH]2)c1 | · | -12 | · | ·
COc1ccc(C(CCN2CCCC(C)C2)c2c(OC)cc(OC)c3c(-c4ccccc4)cc(=O)oc23)cc1 (configuration not stated) | -44 | 19 | 22 | -4
Cc1ccc(S(=O)(=O)Nc2ccccc2-c2ccccc2NS(=O)(=O)c2ccc(C)cc2)cc1 | 9 | 7 | · | 28
O=S(=O)(c1ccc(Cl)cc1)N1CCC(c2nc(-c3ccc(C(F)(F)F)cc3)no2)CC1 | · | -5 | · | ·
Cn1c(=O)c2sccc2n2c(=O)n(Cc3cccc(Br)c3)nc12 | · | -4 | · | ·
Cc1ccc(N(CCCCN2C(=O)c3ccccc3C2=O)C(=O)c2cccs2)cc1 | -4 | 66* | · | -7
O=C(Nc1nnc(COc2cccc3ccccc23)o1)c1ccc2c(c1)OCO2 | · | -9 | · | ·
CO/N=C(/C(=O)NC1C(=O)N2C(C(=O)O)=C(COC(C)=O)CSC12)c1csc(N)n1 (configuration not stated) | · | 8 | · | ·
C=C(C)CSc1nc2sc3c(c2c(=O)n1C1CCCCC1)CCN(C)C3 | + | 15 | 13 | 100
O=C(CSc1ccc(F)cc1)NCC1(c2ccsc2)CCCC1 | · | -4 | · | ·
SMILES | ugtP null kill | SSB-PriA inh | Mtb hypoxia rep | Sa RN4220 lethal
NC(Cc1cccs1)=NOC(=O)COc1ccc(Br)cc1Cl | · | -16 | · | ·
CCCCCCCN(C(=O)CCl)c1cccc(C)c1 | 87* | -8 | 22 | 25
c1cnc2c(SCc3ccncc3)cccc2c1 | · | 33 | · | ·
Cc1nc(CSc2nc3scc(-c4ccc(F)cc4)c3c(=O)n2-c2ccccc2)cs1 | · | -10 | · | ·
NS(=O)(=O)c1ccc(CCNC(=O)C(=O)NCC2OCCN2C(=O)c2ccc3c(c2)OCO3)cc1 (configuration not stated) | -2 | -2 | 5 | 0
COc1ccc(/C=C\C(=O)c2c(O)ccc3c(C)cc(=O)oc23)cc1 | 87* | -6 | · | -7
O=C(Nc1nnc(CS(=O)(=O)c2ccccc2)o1)C1CCCCC1 | · | -9 | · | ·
COc1cc(NC(=O)CN2C(=O)NC(c3ccccc3)(c3ccccc3)C2=O)cc(OC)c1 | · | 45* | · | ·
COc1ccc(/C=C2\SC(=S)N(NS(=O)(=O)c3ccccc3)C2=O)c(OC)c1 | 91* | 2 | 5 | 69
O=C(NN=Cc1c[nH]c2ccccc12)c1cc(-c2ccc(-c3ccccc3)cc2)n[nH]1 | 28 | -8 | 4 | 87*
Cc1ccc(-n2ncc3c(C(C)C)nnc(SCC(=O)NCC4CCCO4)c32)cc1C (configuration not stated) | · | -13 | · | ·
Nc1ccc2nc(-c3ccccc3)c(-c3ccccc3)nc2c1 | · | -3 | · | ·
O=C(Nc1ccc2c(c1)CN(C(=O)c1ccco1)CC2)c1cccs1 | · | -8 | · | ·
CCCN1CCCc2cc(CCNC(=O)c3ccccc3F)ccc21 | · | 68* | · | ·
CNCC(CC1CCCCC1)NCC(CC(C)C)NCCc1cccc(C(F)(F)F)c1 (configuration not stated) | 86 | · | · | 89*
CC(Oc1ccccc1)C(=O)NC1C(=O)N2C1SC(C)(C)C2C(=O)O (configuration not stated) | 100* | -9 | -4 | 100*
O=C(Nc1ccc(OC(F)F)c(Cl)c1)Nc1ccc2c(c1)OCO2 | -41 | -10 | -11 | -4
Oc1cccc2ccc[n+](CC(O)Cn3c4ccccc4c4ccccc43)c12 (configuration not stated) | -7 | 73* | 2 | -1

Source: PubChem BioAssay
